# Assays:
# [1] = tested on: Human papillomavirus type 1a protein E7 (residues 44-93); assay: HPV1a E7 fragment binders on microarrays, primary screen, biochemical, small-molecule microarray, residues 44-93, 635 nm fluorescence (AID 1108); settings: small-molecule microarray binding, fluorescence 635 nm; higher = more signal;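 further: E7 fragment applied at 1 µg/mL in TBST for 1 h at 4 C; score combines spot fluorescence with its signal to noise ratio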
# [2] = modulators of HCV replicon luciferase signal, primary screen, HCV replication inhibitor project, Huh7 cells, luciferase reporter (AID 1109); settings: 48 h, higher = more signal;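 further: huh7 hepatoma cells harbouring a luciferase neomycin HCV replicon reporter; luciferase luminescence as measure of HCV replicon replication; test concentration not given here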
# [3] = biological target: Left-right determination factor 2 (Homo sapiens) (UniProt O00292); assay: LEFTY2 binders on small-molecule microarrays, primary screen, biochemical, small-molecule microarray, 635 nm fluorescence scan (AID 1110); settings: LEFTY2 binding, higher = more signal
# [4] = biological target: Calmodulin-1 (Homo sapiens) (UniProt P0DP23); assay: CALM1 binders on microarrays, EGTA buffer, profiling panel, biochemical, small-molecule microarray, Cy5-labelled CALM1 (AID 1111); settings: Cy5-CALM1 binding fluorescence, higher = more signal;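 further: labelled calmodulin applied in Tris saline Tween buffer holding calcium plus EGTA and DTT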
# [5] = biological target: Calmodulin-1 (Homo sapiens) (UniProt P0DP23); assay: calcium-bound CALM1 binders on microarrays, profiling panel, artefact control for SMM control-protein annotation, biochemical, small-molecule microarray, Cy5-labelled CALM1, plus calcium (AID 1112); settings: Cy5-CALM1 binding fluorescence, higher = more signal;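 further: score merges spot fluorescence with signal to noise from triplicate slides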
# [6] = small-molecule microarray binders of probe aWnt5a, primary screen, biochemical, biotinylated probe, 635/667 nm fluorescence (AID 1113); settings: higher = more signal;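 further: score merges 667 nm fluorescence intensity with signal-to-noise per printed feature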
# [7] = small-molecule microarray binders of probe aShh, primary screen, biochemical, biotinylated probe, 635/667 nm fluorescence (AID 1114); settings: higher = more signal;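 further: probe is biotin-labelled aShh protein from a stem cell growth factor screen; measures binding of labelled protein to compounds printed on the slide; score merges feature fluorescence at 667 nm with signal-to-noise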
# [8] = small-molecule microarray binders of probe aNog, primary screen, biochemical, biotinylated probe, 635/667 nm fluorescence (AID 1115); settings: higher = more signal;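 further: probe is biotinylated aNog protein used at 0.15 µg/mL for 1 h at 4 C; z-score combines 667 nm fluorescence of each spot with its signal to noise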
# [9] = biological target: Torsin-1A-interacting protein 1 (Homo sapiens) (UniProt Q5JTV8); assay: LAP1 binders from COS7 cell lysate, primary screen, small-molecule microarray, 635/667 nm fluorescence (AID 1116); settings: COS7-hLAP1 lysate binding, 635 nm fluorescence, higher = more signal
# [10] = biological target: Alpha-bungarotoxin (Bungarus multicinctus) (UniProt P60615); assay: alpha-bungarotoxin binders on microarray, profiling panel, artefact control for SMM control protein annotation, biochemical, small-molecule microarray, Alexa647 label, 635/667 nm fluorescence (AID 1117); settings: alpha-BTX-A647 binding fluorescence, higher = more signal
# Chain of Alpha-bungarotoxin (Bungarus multicinctus) (P60615 whole entry, looked up): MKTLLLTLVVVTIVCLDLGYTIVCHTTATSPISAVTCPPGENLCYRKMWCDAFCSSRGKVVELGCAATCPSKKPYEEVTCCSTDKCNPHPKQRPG
# Chain of Left-right determination factor 2 (Homo sapiens) (O00292 whole entry, looked up): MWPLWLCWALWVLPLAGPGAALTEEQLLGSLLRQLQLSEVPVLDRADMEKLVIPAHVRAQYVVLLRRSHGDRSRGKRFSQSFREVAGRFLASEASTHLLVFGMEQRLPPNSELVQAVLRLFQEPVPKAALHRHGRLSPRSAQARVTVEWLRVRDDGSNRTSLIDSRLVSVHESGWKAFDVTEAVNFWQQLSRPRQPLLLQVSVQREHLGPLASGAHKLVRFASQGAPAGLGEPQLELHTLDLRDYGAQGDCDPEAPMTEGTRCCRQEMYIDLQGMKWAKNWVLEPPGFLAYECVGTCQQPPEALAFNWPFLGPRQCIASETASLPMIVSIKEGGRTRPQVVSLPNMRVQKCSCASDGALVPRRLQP
# Chain of Torsin-1A-interacting protein 1 (Homo sapiens) (Q5JTV8 whole entry, looked up): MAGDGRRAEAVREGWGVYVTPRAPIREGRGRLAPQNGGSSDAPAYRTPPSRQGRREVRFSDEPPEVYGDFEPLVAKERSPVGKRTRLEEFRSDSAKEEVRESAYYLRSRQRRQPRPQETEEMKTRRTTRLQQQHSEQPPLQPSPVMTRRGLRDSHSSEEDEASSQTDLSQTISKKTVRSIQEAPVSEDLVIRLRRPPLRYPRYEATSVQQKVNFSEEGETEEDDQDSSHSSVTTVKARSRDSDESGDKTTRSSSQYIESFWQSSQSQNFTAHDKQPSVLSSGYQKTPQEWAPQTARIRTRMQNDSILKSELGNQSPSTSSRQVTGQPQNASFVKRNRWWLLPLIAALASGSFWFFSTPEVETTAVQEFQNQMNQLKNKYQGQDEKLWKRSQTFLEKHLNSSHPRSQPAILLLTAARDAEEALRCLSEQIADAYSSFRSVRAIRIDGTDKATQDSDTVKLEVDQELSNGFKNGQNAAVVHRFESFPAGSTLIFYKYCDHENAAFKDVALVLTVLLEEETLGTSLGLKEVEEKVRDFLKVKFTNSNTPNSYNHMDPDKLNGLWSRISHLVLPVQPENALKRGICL
Compound,composite z-score [1],z-score [2],composite z-score [3],composite z-score [4],composite z-score [5],composite z-score [6],composite z-score [7],composite z-score [8],composite z-score [9],composite z-score [10]
COc1c(C)cc(-c2cc3c(c(-c4ccccc4)n2)[Si](C(C)C)(C(C)C)OC3)cc1C,-0.689,-0.268,-0.0473,-0.319,-0.119,-0.184,-0.153,-0.122,-0.16,0.857
C=CCOC(=O)[C@H]1[C@@H]2C(=O)O[C@@H](c3ccccc3)[C@@H](c3ccccc3)N2[C@@H](c2ccc(OCCOC(=O)[C@H]3C[C@H]4C(=O)N[C@@H](Cc5ccccc5)C(=O)N4[C@H]3c3cccc(OCCO)c3)cc2)[C@]12C(=O)Nc1ccc(I)cc12,1.38,-1.68,0.692,0.384,0.334,0.0004,-0.144,-0.175,1.25,1.35
O=C1OCC=C[C@H]2OC34C=CCN(c5ccc(Cl)cc5)C(=O)[C@H]3N(CCCCCO)C(=O)[C@@H]4[C@@H]12 (stereo not given in full),-0.932,-0.621,-1.92,-0.501,0.0666,-0.172,0.0121,0.347,0.0462,-1.64
COCCCNC(=O)[C@@]1(Sc2ccc(C)cc2)CC(=O)N(C2Cc3ccccc3C2)[C@@H]1c1ccc(CO)cc1I,-0.499,-1.05,-1.31,-0.176,0.0685,-0.154,-0.536,-0.0621,-0.354,-0.0078
CC(C)CN1C(=O)[C@@]2(c3ccc([N+](=O)[O-])cc3)CC(=O)N(CC34CC5CC(CC(C5)C3)C4)[C@@H]2c2ccc(CO)cc21,-0.746,-1.07,-1.36,0.657,0.0047,-0.152,0.151,0.884,-1.09,0.578
COCCOC(=O)N1C(=O)[C@@]2(c3cc(C#CC4=CCCCC4)ccc31)[C@H](C(=O)N1CCN(c3ncccn3)CC1)[C@H]1C(=O)O[C@H](c3ccccc3)[C@H](c3ccccc3)N1[C@@H]2c1ccc(O)cc1,0.683,-1.46,0.557,0.951,0.727,-0.0685,0.258,0.0234,1.28,1.45
CC(=O)n1cc(C(O)C2C=CC3C(=O)N(c4ccccc4)C(=O)C3N2Nc2ccccc2)c2ccccc21 (stereo not given),-0.175,-1.95,-0.183,0.735,0.671,0.13,1.21,0.974,1.09,1.41
O=C(CS)NCCCCCCNC(=O)[C@@H]1C[C@@H]2C(=O)N3CCC[C@H]3C(=O)N2[C@@H]1c1cccc(OCCO)c1,1.41,0.0871,0.289,1.49,0.36,0.206,-0.0866,0.0482,1.41,2.16
Cc1ccc(S[C@]2(C(=O)NC(C)C)CC(=O)N(Cc3ccccc3C(F)(F)F)[C@@H]2c2ccc(CO)cc2I)cc1,0.187,-2.54,-0.796,-0.301,0.0016,-0.13,-0.0769,-0.0965,-0.0123,1.65
O=C1NC(=O)C2C1C=CC(C(O)c1cc(C(F)(F)F)cc(C(F)(F)F)c1)N2Nc1ccc(Cl)cc1Cl (stereo not given),-0.158,-0.99,-0.256,1.91,1.29,-0.0405,0.431,0.676,1.86,0.526
[N-]=[N+]=NCc1ccccc1C[C@@]1(C(N)=O)N=C(c2ccc(OCCCO)cc2)O[C@@H]1c1ccccc1CN=[N+]=[N-],1.43,-1.55,0.144,1.37,0.693,-0.0236,0.19,1.08,0.623,0.689
CCOC(=O)C1=CC[C@@H](c2ccccc2C(F)(F)F)N(S(=O)(=O)c2ccc(C)cc2)C1,0.648,-2.98,0.613,2.07,1.07,0.274,0.584,-0.395,1.5,1.49
COC(=O)[C@@]1(Cc2ccccc2)[C@H]2c3cc(C(=O)N4CCCC4)n(C[C@H](O)CO)c3C[C@H]2CN1C(=O)c1ccccc1,0.391,-0.925,-0.43,2.06,0.142,-0.124,-0.316,-0.107,2.96,-0.187
